# From the supplement of paper PMC8728848
# About 410 targets per protein were measured; listed, in parts, are those with the strongest signals and a random draw of the rest.
# Assays:
# Assay in all cases: glycan array binding signal (z-score within array); higher = stronger binding
# Details in all cases: glycan notation: IUPAC condensed, linker removed
# [1] = target: Fuc(a1-2)Gal(b1-4)Glc
# Summary of the method: (§1)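 The binding signal is a Z-score computed within each array. Data were drawn from 3228 arrays in the Consortium for Functional Glycomics database, restricted to those with a known protein sequence. Scores were averaged over arrays of the same protein sequence at different concentrations or buffers, and over linkers, and negative values can be taken as non-binding.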
# [2] = target: Fuc(a1-2)Gal(b1-4)[Fuc(a1-3)]GalNAc(b1-3)Gal(b1-4)[Fuc(a1-3)]GlcNAc
# Summary of the method: as §1
# [3] = target: Fuc(a1-2)[Gal(a1-3)]Gal(b1-4)GlcNAc
# Summary of the method: as §1
# [4] = target: Fuc(a1-2)[GalNAc(a1-3)]Gal(b1-4)GlcNAc
# Summary of the method: as §1
# [5] = target: Fuc(a1-3)[Gal(b1-4)]GlcNAc(b1-4)Gal(b1-4)[Fuc(a1-3)]GlcNAc
# Summary of the method: as §1
# [6] = target: Fuc(a1-4)GlcNAc
# Summary of the method: as §1
# [7] = target: Gal(a1-3)Gal(b1-4)GlcNAc
# Summary of the method: as §1
# [8] = target: Gal3S(b1-4)GlcNAc6S
# Summary of the method: as §1
# [9] = target: Gal3S6S(b1-4)GlcNAc
# Summary of the method: as §1
# [10] = target: Gal3S6S(b1-4)GlcNAc6S
# Summary of the method: as §1
# [11] = target: Gal4S6S(b1-4)GlcNAc
# Summary of the method: as §1
# [12] = target: GalNAc(a1-3)Gal
# Summary of the method: as §1
# [13] = target: GlcNAc(b1-3)[GlcNAc(b1-4)][GlcNAc(b1-6)]GlcNAc
# Summary of the method: as §1
# [14] = target: GlcNAc(b1-4)[GlcNAc(b1-6)]GalNAc
# Summary of the method: as §1
# [15] = target: Kdn(a2-3)Gal(b1-3)GlcNAc
# Summary of the method: as §1
# [16] = target: Man(a1-2)Man(a1-2)Man(a1-3)Man
# Summary of the method: as §1
# [17] = target: Man(b1-4)GlcNAc
# Summary of the method: as §1
# [18] = target: Neu5Ac(a2-3)Gal(b1-3)[Fuc(a1-4)]GlcNAc(b1-3)Gal(b1-4)[Fuc(a1-3)]GlcNAc
# Summary of the method: as §1
# [19] = target: Neu5Ac(a2-3)Gal(b1-4)GlcNAc(b1-3)Gal(b1-4)GlcNAc
# Summary of the method: as §1
# [20] = target: Neu5Ac(a2-3)Gal(b1-4)[Fuc(a1-3)]GlcNAc(b1-3)Gal(b1-4)[Fuc(a1-3)]GlcNAc(b1-3)Gal(b1-4)[Fuc(a1-3)]GlcNAc
# Summary of the method: as §1
# [21] = target: Neu5Ac(a2-6)GalNAc(b1-4)GlcNAc
# Summary of the method: as §1
# [22] = target: Neu5Gc(a2-6)Gal(b1-4)GlcNAc
# Summary of the method: as §1
# [23] = target: Neu5Gc(a2-6)GalNAc
# Summary of the method: as §1
# [24] = target: Fuc(a1-2)Gal(b1-4)GlcNAc(b1-3)Gal(b1-4)GlcNAc(b1-3)Gal(b1-4)GlcNAc
# Summary of the method: as §1
# [25] = target: Fuc(a1-3)[Gal(b1-4)]GlcNAc(b1-2)Man(a1-6)[Gal(b1-4)GlcNAc(b1-2)Man(a1-3)]Man(b1-4)GlcNAc(b1-4)GlcNAc
# Summary of the method: as §1
# [26] = target: Gal(a1-3)GalNAc
# Summary of the method: as §1
# [27] = target: Gal(b1-3)[Fuc(a1-4)]GlcNAc
# Summary of the method: as §1
# [28] = target: Gal(b1-4)GalNAc(a1-3)[Fuc(a1-2)]Gal(b1-4)GlcNAc
# Summary of the method: as §1
# [29] = target: Gal(b1-4)GlcNAc
# Summary of the method: as §1
# [30] = target: Gal(b1-4)GlcNAc(b1-2)Man(a1-3)[Gal(b1-4)GlcNAc(b1-2)Man(a1-6)]Man(b1-4)GlcNAc(b1-4)GlcNAc
# Summary of the method: as §1
# [31] = target: Gal(b1-4)GlcNAc(b1-3)Gal(b1-3)GlcNAc
# Summary of the method: as §1
# [32] = target: Glc(a1-6)Glc(a1-6)Glc
# Summary of the method: as §1
# [33] = target: GlcA(b1-6)Gal
# Summary of the method: as §1
# [34] = target: GlcNAc(b1-2)Gal(b1-3)GalNAc
# Summary of the method: as §1
# [35] = target: Man(a1-3)[Man(a1-6)]Man(b1-4)GlcNAc(b1-4)GlcNAc
# Summary of the method: as §1
# [36] = target: Man(a1-6)Man
# Summary of the method: as §1
# [37] = target: Neu5Ac(a2-3)Gal(b1-3)[Fuc(a1-4)]GlcNAc
# Summary of the method: as §1
# [38] = target: Neu5Ac(a2-3)Gal(b1-4)GlcNAc(b1-2)Man(a1-3)[GlcNAc(b1-2)Man(b1-4)GlcNAc(b1-2)Man(a1-6)]Man(b1-4)GlcNAc(b1-4)GlcNAc
# Summary of the method: as §1
# [39] = target: Neu5Ac(a2-3)Gal(b1-4)GlcNAc(b1-2)Man(a1-3)[Neu5Ac(a2-6)Gal(b1-4)GlcNAc(b1-2)Man(a1-6)]Man(b1-4)GlcNAc(b1-4)GlcNAc
# Summary of the method: as §1
# [40] = target: Neu5Ac(a2-6)Gal(b1-4)GlcNAc
# Summary of the method: as §1
# [41] = target: Neu5Ac(b2-6)GalNAc
# Summary of the method: as §1
# [42] = target: Neu5Gc(a2-3)Gal(b1-3)[Fuc(a1-4)]GlcNAc
# Summary of the method: as §1
# [43] = target: Neu5Gc(a2-3)Gal(b1-4)[Fuc(a1-3)]GlcNAc
# Summary of the method: as §1
binder,measurement,setting,value
"HMGB1 (Homo sapiens), P09429 (protein) MGKGDPKKPRGKMSSYAFFVQTCREEHKKKHPDASVNFSEFSKKCSERWKTMSAKEKGKFEDMAKADKARYEREMKTYIPPKGETKKKFKDPNAPKRPPSAFFLFCSEYRPKIKGEHPGLSIGDVAKKLGEMWNNTAADDKQPYEKKAAKLKEKYEKDIAAYRAKGKPDAAKKGVVKAEKSKKKKEEEEDEEDEEDEEEEEDEEDEDEEEDDDDE",glycan array binding signal (z-score),[1],-0.488
same,glycan array binding signal (z-score),[2],-0.246
same,glycan array binding signal (z-score),[3],-0.3
same,glycan array binding signal (z-score),[4],-0.269
same,glycan array binding signal (z-score),[5],-0.39
same,glycan array binding signal (z-score),[6],-0.341
same,glycan array binding signal (z-score),[7],-0.418
same,glycan array binding signal (z-score),[8],3.64
same,glycan array binding signal (z-score),[9],3.32
same,glycan array binding signal (z-score),[10],4.75
same,glycan array binding signal (z-score),[11],3.25
same,glycan array binding signal (z-score),[12],-0.403
same,glycan array binding signal (z-score),[13],-0.309
same,glycan array binding signal (z-score),[14],-0.433
same,glycan array binding signal (z-score),[15],-0.363
same,glycan array binding signal (z-score),[16],-0.413
same,glycan array binding signal (z-score),[17],0.327
same,glycan array binding signal (z-score),[18],0.178
same,glycan array binding signal (z-score),[19],0.045
same,glycan array binding signal (z-score),[20],-0.332
same,glycan array binding signal (z-score),[21],0.028
same,glycan array binding signal (z-score),[22],0.015
same,glycan array binding signal (z-score),[23],-0.195
"Codakine (Codakia orbicularis), Q3KVL7_9BIVA (protein) MKILVAVFLVLVVVGTAAAGCPDGWTQFLDLCYIYQSAKASWASAQSSCQALGGILAEPDTACENEVLIHMCRENGDAGSFGPWLGGQKVGGAWQWSSSGAAFDYLRWGPNEPNNSGGNEDCLHYNWLSWNDLRCHYQASYLCQRAAE",glycan array binding signal (z-score),[1],-0.26
same,glycan array binding signal (z-score),[24],-0.235
same,glycan array binding signal (z-score),[3],-0.342
same,glycan array binding signal (z-score),[25],6.48
same,glycan array binding signal (z-score),[5],-0.321
same,glycan array binding signal (z-score),[26],-0.298
same,glycan array binding signal (z-score),[27],-0.203
same,glycan array binding signal (z-score),[28],-0.419
same,glycan array binding signal (z-score),[29],-0.3
same,glycan array binding signal (z-score),[30],4.02
same,glycan array binding signal (z-score),[31],-0.239
same,glycan array binding signal (z-score),[32],-0.317
same,glycan array binding signal (z-score),[33],-0.302
same,glycan array binding signal (z-score),[34],-0.276
same,glycan array binding signal (z-score),[35],4.3
same,glycan array binding signal (z-score),[36],0.449
same,glycan array binding signal (z-score),[37],-0.34
same,glycan array binding signal (z-score),[38],4.82
same,glycan array binding signal (z-score),[39],4.57
same,glycan array binding signal (z-score),[40],-0.224
same,glycan array binding signal (z-score),[41],-0.238
same,glycan array binding signal (z-score),[42],-0.265
same,glycan array binding signal (z-score),[43],-0.234
same,glycan array binding signal (z-score),[22],-0.289
